HIF-2a inh: HIF-2a inhibition. 786-0 RCC cells HIF-2a reporter, luciferase luminescence, overnight. inhibition, % at 18.8 µM. 360,000 tested, 0.72% active;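 active = inhibition of the luminescence signal of 40% or more relative to plate controls, in a single-dose primary screen at 18.75 µM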
TWEAK Fn14 block: blocks TWEAK-Fn14 interaction in a reporter cell assay; TWEAK-stimulated Fn14 reporter cells, luciferase luminescence, 8 h; inhibition, % at 10 µM; 360,000 tested, 2% active; in the data active = inhibition above about 50%
CF NFkB block: blocks PAF-induced NF-kB reporter in cystic fibrosis cells | AID 588850 | 360,000 tested, 0.86% active | inhibition, % at 5 µM | KKLEB NF-kB-GFP reporter, GFP fluorescence overnight;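 active = at least 50% inhibition at 5 µM, scaled per plate between neutral and stimulator controls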;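 note: PAF is a Pseudomonas aeruginosa culture filtrate used as stimulus; plate controls were PAF-stimulated DMSO wells for no effect and unstimulated DMSO wells for full effect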
TROY signal inh: TROY signaling inhibition; Q293 LMP1-TROYcd NF-kB luciferase reporter, 4 h; 360,000 tested, 0.98% active; inhibition, % at 10 µM;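 active = compounds whose plate-normalised and pattern-corrected inhibition of the luciferase reporter signal at the single screening dose is 50% or more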
KKLEB tox: counter-screen for CF NF-kB inhibitors: cytotoxicity; KKLEB CF airway cells viability, ATPlite luminescence, overnight; active compounds read low; cells stimulated with P. aeruginosa culture filtrate; activity change (cytotoxicity), % at 5 µM; 360,000 tested, 0.36% active; AID 602141;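 active = corrected activity change at or below -50% at 5 µM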
Peg3 promoter: reduces Peg3 promoter-driven luciferase expression in HeLa | HeLa PEG-Prom luciferase reporter, luminescence, overnight | inhibition, % at 20 µM | 360,000 tested, 1.7% active | AID 588405;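 active = inhibition of at least 50% at 20 µM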
Numbers without * were called inactive. Only some compounds are listed: those with a hit (about 4% of all), similar ones and a draw of the others.

Results for O=S(=O)(Nc1cccc(-n2cnnn2)c1)c1ccc(Cl)nc1 ?
HIF-2a inh: 7.6; TWEAK Fn14 block: 1.4; CF NFkB block: 3.2; TROY signal inh: 16.1; KKLEB tox: 3.2; Peg3 promoter: -4.2

How did CC[n+]1c(C)sc2c3ccsc3ccc21 do in these assays?
HIF-2a inh: 15.4; TWEAK Fn14 block: -3.9; CF NFkB block: -23.8; TROY signal inh: 15.6; KKLEB tox: 8.8; Peg3 promoter: 17.6

Results for COC(=O)c1cccc(NC(=O)c2cnoc2C)c1 ?
HIF-2a inh: 4.0; TWEAK Fn14 block: 0.1; CF NFkB block: 1.2; TROY signal inh: -7.3; KKLEB tox: 9.3; Peg3 promoter: 7.2

Results for Cc1ccccc1N(C(=O)Cc1ccsc1)C(C(=O)NC1CCCCC1)c1ccc(F)cc1 (stereo not given) ?
HIF-2a inh: 13.0; TWEAK Fn14 block: -20.0; CF NFkB block: 13.9; TROY signal inh: 10.0; KKLEB tox: -0.7; Peg3 promoter: 5.5

What do the screens show for `Nc1cc(OC(=O)c2cccs2)nn1S(=O)(=O)c1ccc(F)cc1`?
HIF-2a inh: 13.1; TWEAK Fn14 block: 5.9; CF NFkB block: 6.7; TROY signal inh: 3.2; KKLEB tox: 7.8; Peg3 promoter: 8.4

How did O=C(Nc1cccc(O)c1)c1cc(-c2cccs2)on1 do in these assays?
HIF-2a inh: -196.4; TWEAK Fn14 block: 69.3*; CF NFkB block: -16.3; TROY signal inh: 7.5; KKLEB tox: -10.0; Peg3 promoter: -195.0

Results for CC1CCN(S(=O)(=O)c2ccc3c4c2CC(=O)N4CC(C)S3)CC1 (stereo not given) ?
HIF-2a inh: 4.5; TWEAK Fn14 block: 1.0; CF NFkB block: 6.8; TROY signal inh: 2.5; KKLEB tox: 1.5; Peg3 promoter: 11.1

What do the screens show for `Cc1ccccc1NC(=S)NNC(=O)c1ccoc1C`?
HIF-2a inh: -120.4; TWEAK Fn14 block: -22.6; CF NFkB block: 14.1; TROY signal inh: -6.3; KKLEB tox: -0.7; Peg3 promoter: -165.8

Results for O=C(/C=C/c1ccccc1)N1CCN(CC(O)COc2ccccc2)CC1 (stereo not given) ?
HIF-2a inh: 20.1; TWEAK Fn14 block: 5.1; CF NFkB block: 6.6; TROY signal inh: 53.9*; KKLEB tox: 3.0; Peg3 promoter: 3.2

How did Cc1ccccc1C(C)(O)c1cnc(C)n1Cc1ccccc1 (stereo not given) do in these assays?
HIF-2a inh: 13.5; TWEAK Fn14 block: -21.5; CF NFkB block: -9.9; TROY signal inh: -4.8; KKLEB tox: 8.3; Peg3 promoter: -5.0

What do the screens show for `Cc1ccc(NC(=S)NNC(=S)Nc2ccc(C)cc2C)cc1`?
HIF-2a inh: -60.0; TWEAK Fn14 block: -9.2; CF NFkB block: 56.8*; TROY signal inh: -22.4; KKLEB tox: 1.7; Peg3 promoter: -11.0

What do the screens show for `CC(/C=C1\SC(=S)N(NC(=O)c2ccc(C)cc2)C1=O)=C\c1ccccc1`?
HIF-2a inh: -5.6; TWEAK Fn14 block: -1.8; CF NFkB block: -13.8; TROY signal inh: -18.4; KKLEB tox: -6.7; Peg3 promoter: -3.6

How did CCOc1c(Br)cc(CNc2ccc(N3CCOCC3)cc2)cc1OC do in these assays?
HIF-2a inh: -19.4; TWEAK Fn14 block: -1.2; CF NFkB block: -0.9; TROY signal inh: 35.1; KKLEB tox: -1.5; Peg3 promoter: -8.1

Results for O=C(O)CC(CCc1ccccc1)OC1OC(CO)C(O)C(O)C1O (stereo not given) ?
HIF-2a inh: 18.4; TWEAK Fn14 block: 59.2*; CF NFkB block: -18.5; TROY signal inh: 1.4; KKLEB tox: 8.8; Peg3 promoter: 10.3

How did CC(C)(C)NC(=O)C1C(c2ccc(C(F)(F)F)cc2)=Nc2ccccc2N1C(=O)c1cccc(C(F)(F)F)c1 (stereo not given) do in these assays?
HIF-2a inh: 1.3

How did Cc1ccc(S(=O)(=O)Nc2ccc(O)c3cccnc23)cc1 do in these assays?
HIF-2a inh: 84.2*; TWEAK Fn14 block: 21.9; CF NFkB block: 58.8*; TROY signal inh: 17.4; KKLEB tox: 4.7; Peg3 promoter: 78.2*

Results for COc1ccc(COc2ccccc2C(=O)NCc2ccccc2)cc1F ?
HIF-2a inh: 6.0; TWEAK Fn14 block: 68.8*; CF NFkB block: 16.3; TROY signal inh: 47.4; KKLEB tox: -14.0; Peg3 promoter: 18.6

Results for CCn1cc(CCC(=O)NC2CCCC2)c2ccccc21 ?
HIF-2a inh: 12.6; TWEAK Fn14 block: -1.7; CF NFkB block: 1.6; TROY signal inh: -12.9; KKLEB tox: -4.3; Peg3 promoter: -4.5

Results for COc1ccc(/C=C2/SC(=S)NC2=O)cc1OCc1ccccc1 ?
HIF-2a inh: 18.5; TWEAK Fn14 block: -8.0; CF NFkB block: 33.7; TROY signal inh: 50.9*; KKLEB tox: -22.0; Peg3 promoter: 21.0

Results for C[C@@H]1CCC[C@]2(O[C@H](CCO)C[C@H](O)[C@H]2O)O1 ?
HIF-2a inh: -22.0; TWEAK Fn14 block: 9.1; CF NFkB block: -3.0; TROY signal inh: -17.5; KKLEB tox: 11.6; Peg3 promoter: -39.3

How did Cc1sc(NC(=S)NC(=O)CCc2ccccc2)c(C(N)=O)c1C do in these assays?
HIF-2a inh: -6.7; TWEAK Fn14 block: -13.1; CF NFkB block: 50.5*; TROY signal inh: 10.8; KKLEB tox: -27.7; Peg3 promoter: -1.6

What do the screens show for `c1ccc(CCNc2ccnc3cc4ccccc4cc23)cc1`?
HIF-2a inh: -2.8; TWEAK Fn14 block: -16.4; CF NFkB block: -11.0; TROY signal inh: 11.7; KKLEB tox: 0.1; Peg3 promoter: 105.6*

Results for CCc1ccccc1OCC(=O)Nc1nc(-c2cccnc2)cs1 ?
HIF-2a inh: -11.2; TWEAK Fn14 block: -39.1; CF NFkB block: -3.8; TROY signal inh: 61.2*; KKLEB tox: -15.7; Peg3 promoter: 30.9

What do the screens show for `O=C(/C=C/c1ccc(Br)cc1)c1ccco1`?
HIF-2a inh: -50.9; TWEAK Fn14 block: 13.7; CF NFkB block: 27.0; TROY signal inh: 1.1; KKLEB tox: -9.2; Peg3 promoter: 90.2*

How did CC(C)(C)NC(=O)COC(=O)c1ccc(S(=O)(=O)N2CCCC2)cc1 do in these assays?
HIF-2a inh: 14.8; TWEAK Fn14 block: -23.8; CF NFkB block: 22.3; TROY signal inh: -5.5; KKLEB tox: -14.6; Peg3 promoter: -10.3

How did CCOc1ccc(-c2cc(C(=O)N3CCN(c4ccccn4)CC3)c3ccccc3n2)cc1 do in these assays?
HIF-2a inh: -286.1; TWEAK Fn14 block: 18.1; CF NFkB block: 1.8; TROY signal inh: 0.8; KKLEB tox: -68.0*; Peg3 promoter: -56.6

What do the screens show for `Cc1nc2nc[nH]c2cc1Br`?
HIF-2a inh: 12.1; TWEAK Fn14 block: 67.3*; CF NFkB block: 17.5; KKLEB tox: -5.7; Peg3 promoter: -4.5

What do the screens show for `CN(C1CCS(=O)(=O)C1)S(=O)(=O)c1ccccc1[N+](=O)[O-]` (stereo not given)?
HIF-2a inh: 26.0; TWEAK Fn14 block: 3.7; CF NFkB block: -2.0; TROY signal inh: 6.8; KKLEB tox: 11.7; Peg3 promoter: 14.2

Results for COCCN1CCN(C(=O)c2cc(COc3ccc(F)c(F)c3)on2)CC1 ?
HIF-2a inh: -93.8; TWEAK Fn14 block: 76.9*; CF NFkB block: -3.6; TROY signal inh: -23.3; KKLEB tox: 8.0; Peg3 promoter: -45.8
